In the supplement of paper PMC8371130:
Counter-ions that a name gives are not always drawn.

System: HL-1
Assay: relative cell viability (CellTiter-Glo) vs DMSO control (% of DMSO control); higher = more viable cells
Outline: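 HL-1 mouse atrial cardiomyocytes were plated in 384-well plates at 1000 cells per well together with compounds at 40, 200, 1000 or 5000 nM in 0.01% DMSO. One day later, cells went to a hypoxic workstation (1% O2) for 48 h, then were reoxygenated for 24 h in a normal incubator, or stayed in normoxia for the same time. Cell viability was read by CellTiter-Glo luminescence and normalised to vehicle-treated control cells.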

[1] = oxygen condition: hypoxia 48 h (1% O2) + reoxygenation 24 h, 40 nM
[2] = oxygen condition: hypoxia 48 h (1% O2) + reoxygenation 24 h, 200 nM
[3] = oxygen condition: hypoxia 48 h (1% O2) + reoxygenation 24 h, 1000 nM
[4] = oxygen condition: hypoxia 48 h (1% O2) + reoxygenation 24 h, 5000 nM
[5] = oxygen condition: normoxia 72 h, 40 nM
[6] = oxygen condition: normoxia 72 h, 200 nM
[7] = oxygen condition: normoxia 72 h, 1000 nM
[8] = oxygen condition: normoxia 72 h, 5000 nM

Row | SMILES | relative cell viability [1] | relative cell viability [2] | relative cell viability [3] | relative cell viability [4] | relative cell viability [5] | relative cell viability [6] | relative cell viability [7] | relative cell viability [8]
1 | CC1CC(OC(=O)C(O)c2ccccc2)CC(C)(C)C1 (configuration not stated) [Cyclandelate] | 104 | 106 | 106 | 118 | 103 | 108 | 110 | 115
2 | CCC(NC(C)C)C(O)c1ccc(O)c(O)c1 (configuration not stated) [Isoetharine Mesylate] | 98.5 | 96.3 | 95.5 | 106 | 95.4 | 107 | 78.7 | 111
3 | CC1COc2c(N3CCN(C)CC3)c(F)cc3c(=O)c(C(=O)O)cn1c23 (configuration not stated) [Ofloxacin] | 99.3 | 99.8 | 97.8 | 108 | 98.5 | 97.3 | 62.4 | 115
4 | O=c1[nH]c(=O)n([C@H]2C[C@H](O)[C@@H](CO)O2)cc1F [Floxuridine] | 49.5 | 40.7 | 31.4 | 17.4 | 46.1 | 41.5 | 28.6 | 16.3
5 | N#Cc1ccc(C(c2ccc(C#N)cc2)n2cncn2)cc1 [Letrozole] | 103 | 105 | 109 | 104 | 107 | 110 | 105 | 110
6 | O=NN(CCCl)C(=O)NC1CCCCC1 [Lomustine] | 90.8 | 100 | 93.4 | 66.3 | 108 | 96.2 | 102 | 67
7 | CCOC(=O)[C@H](CCc1ccccc1)N[C@@H](C)C(=O)N1CCC[C@H]1C(=O)O [Enalapril maleate] | 101 | 101 | 103 | 105 | 98.5 | 103 | 99.2 | 99
8 | CCCCc1oc2ccccc2c1C(=O)c1cc(I)c(OCCN(CC)CC)c(I)c1 [Amiodarone HCl] | 99.8 | 95.4 | 103 | 110 | 102 | 110 | 106 | 116
9 | COc1ccc(CN2CCN(C(c3ccc(F)cc3)c3ccc(F)cc3)CC2)c(OC)c1OC [Lomerizine HCl] | 96.9 | 105 | 108 | 106 | 68.3 | 102 | 106 | 108
10 | Cc1c(OCC(F)(F)F)ccnc1C[S@@+]([O-])c1nc2ccccc2[nH]1 [Dexlansoprazole] | 105 | 101 | 107 | 105 | 101 | 97.7 | 104 | 91.9
11 | CCN1CC(CCN2CCOCC2)C(c2ccccc2)(c2ccccc2)C1=O (configuration not stated) [Doxapram HCl] | 102 | 104 | 100 | 107 | 116 | 103 | 106 | 112
12 | NC(=O)OCC(COC(N)=O)c1ccccc1 [Felbamate] | 101 | 106 | 96.3 | 110 | 110 | 107 | 105 | 110
13 | CC(C[N+](C)(C)C)OC(N)=O (configuration not stated) [Bethanechol chloride] | 96.1 | 99.6 | 107 | 86.9 | 104 | 104 | 98.4 | 111
14 | CN(C)CCN(Cc1ccccc1)c1ccccn1 [Tripelennamine HCl] | 97.8 | 87.6 | 88 | 103 | 93 | 91.8 | 94.1 | 105
15 | CC1Cc2ccccc2N1NC(=O)c1ccc(Cl)c(S(N)(=O)=O)c1 (configuration not stated) [Indapamide] | 106 | 104 | 110 | 114 | 105 | 102 | 106 | 121
16 | CN1CC(=O)N2[C@H](c3ccc4c(c3)OCO4)c3[nH]c4ccccc4c3C[C@@H]2C1=O [Tadalafil] | 106 | 105 | 116 | 112 | 106 | 112 | 110 | 121
17 | CC(C)n1c(/C=C/C(O)CC(O)CC(=O)O)c(-c2ccc(F)cc2)c2ccccc21 (configuration not stated) [Fluvastatin sodium] | 88.9 | 57.3 | 17.3 | 3.7 | 101 | 83.5 | 28.6 | 4.76
18 | Oc1cc(O)c(Cl)cn1 [Gimeracil] | 99.3 | 101 | 100 | 104 | 97.8 | 101 | 101 | 105
19 | CC(C)NC[C@H](O)COc1ccc(CCOCC2CC2)cc1 [Levobetaxolol HCl] | 110 | 102 | 107 | 115 | 105 | 106 | 108 | 115
20 | CC(C)(Oc1ccc(CCNC(=O)c2ccc(Cl)cc2)cc1)C(=O)O [Bezafibrate] | 102 | 98.2 | 105 | 107 | 105 | 101 | 99.8 | 103
21 | CC(C)C[C@H](NC(=O)[C@H](Cc1ccccc1)NC(=O)c1cnccn1)B(O)O [Bortezomib] | 10.4 | 10 | 8.52 | 4.58 | 12.9 | 10.5 | 6.82 | 4.44
22 | CCOC(=O)[C@H](CCc1ccccc1)N[C@@H](C)C(=O)N1C(=O)N(C)C[C@H]1C(=O)O [Imidapril] | 111 | 103 | 99.3 | 115 | 110 | 103 | 104 | 113

Row | SMILES | relative cell viability [1] | relative cell viability [2] | relative cell viability [3] | relative cell viability [4] | relative cell viability [5] | relative cell viability [6] | relative cell viability [7] | relative cell viability [8]
23 | CCN(CC)CCOc1ccc(C(=C(Cl)c2ccccc2)c2ccccc2)cc1 [Clomifene citrate] | 101 | 104 | 107 | 35.1 | 111 | 106 | 98.2 | 6.57
24 | CCCCCCCCOc1ccccc1C(=O)Nc1ccc(C(=O)OCC[N+](C)(CC)CC)cc1 [Otilonium Bromide] | 101 | 107 | 108 | 114 | 107 | 105 | 110 | 114
25 | C=C1CC[C@H](O)C/C1=C/C=C1\CCC[C@]2(C)[C@@H]([C@H](C)CCCC(C)(C)O)CC[C@@H]12 [Calcifediol] | 112 | 106 | 106 | 109 | 103 | 104 | 114 | 117
26 | Cc1ccc(Nc2nccc(N(C)c3ccc4c(C)n(C)nc4c3)n2)cc1S(N)(=O)=O [Pazopanib] | 104 | 108 | 102 | 116 | 92.7 | 102 | 110 | 110
27 | CN(C)c1nc(N(C)C)nc(N(C)C)n1 [Altretamine] | 102 | 109 | 115 | 109 | 115 | 103 | 108 | 122
28 | COc1cc([C@@H]2c3cc4c(cc3[C@@H](O[C@@H]3O[C@@H]5CO[C@@H](C)O[C@H]5[C@H](O)[C@H]3O)[C@H]3COC(=O)[C@H]23)OCO4)cc(OC)c1O [Etoposide] | 85.7 | 67.1 | 46.6 | 19.1 | 91.3 | 60.8 | 40 | 13.9
29 | O=C1C(O)=C([C@H]2CC[C@H](c3ccc(Cl)cc3)CC2)C(=O)c2ccccc21 [Atovaquone] | 98.8 | 103 | 113 | 112 | 98.2 | 104 | 98.5 | 115
30 | CCCNC(C)C(=O)Nc1c(C)csc1C(=O)OC (configuration not stated) [Articaine HCl] | 105 | 103 | 57.4 | 105 | 103 | 101 | 103 | 107
31 | CCCC(CCC)C(=O)O [Divalproex sodium] | 98.3 | 109 | 102 | 111 | 99.9 | 106 | 106 | 118
32 | CCN(CC)C(=S)SSC(=S)N(CC)CC [Disulfiram] | 12.3 | 8.25 | 4.82 | 4.57 | 19.2 | 11.5 | 6.89 | 3.79
33 | CC(=O)OCC(CCn1cnc2cnc(N)nc21)COC(C)=O [Famciclovir] | 101 | 104 | 100 | 113 | 106 | 106 | 105 | 121
34 | CCCCNc1ccc(C(=O)OCCN(C)C)cc1 [Tetracaine hydrochloride] | 97.8 | 104 | 107 | 106 | 103 | 106 | 111 | 108
35 | Cc1ccc(C)c(OCCCC(C)(C)C(=O)O)c1 [Gemfibrozil] | 98.5 | 104 | 101 | 103 | 102 | 113 | 106 | 106
36 | CN1CCOC(c2ccccc2)c2ccccc2C1 (configuration not stated) [Nefopam HCl] | 95.1 | 74.3 | 43.9 | 93.2 | 60.3 | 45.5 | 44.4 | 68.8
37 | CNCCC(Oc1ccc(C(F)(F)F)cc1)c1ccccc1 (configuration not stated) [Fluoxetine  HCl] | 103 | 109 | 114 | 110 | 104 | 114 | 106 | 114
38 | O=C(O)/C=C/c1ccc(Cn2ccnc2)cc1 [Ozagrel HCl] | 103 | 102 | 102 | 96.7 | 90.2 | 96.8 | 104 | 97.8
39 | COc1ccc(-c2nc3cc(C4=NNC(=O)CC4C)ccc3[nH]2)cc1 (configuration not stated) [Pimobendan] | 107 | 108 | 99.1 | 109 | 109 | 102 | 114 | 111
40 | C[C@]12CCC3=C4CCC(=O)C=C4CC[C@H]3[C@@H]1CC[C@@]2(O)CC#N [Dienogest] | 103 | 104 | 106 | 103 | 105 | 102 | 107 | 107
41 | OC(CCN1CCCCC1)(c1ccccc1)C1CC2C=CC1C2 (configuration not stated) [Biperiden HCl] | 106 | 104 | 93.9 | 108 | 106 | 106 | 106 | 100
42 | COc1ccccc1OCC(O)COC(N)=O (configuration not stated) [Methocarbamol] | 104 | 107 | 108 | 119 | 101 | 112 | 106 | 114
43 | CC(C)C(=O)Nc1ccc([N+](=O)[O-])c(C(F)(F)F)c1 [Flutamide] | 108 | 102 | 101 | 38.7 | 98.3 | 101 | 105 | 37
44 | CC(=O)OCC(=O)[C@@]12OC(C)(C)O[C@@H]1C[C@H]1[C@@H]3C[C@H](F)C4=CC(=O)C=C[C@]4(C)[C@@]3(F)[C@@H](O)C[C@@]12C [Fluocinonide] | 93.4 | 91.8 | 89.8 | 99 | 92.3 | 88.7 | 89.5 | 91.2
